Assay outcomes: PubChem BioAssay, National Center for Advancing Translational Sciences (NCATS)
Cruzain inh Det: inhibitors of Trypanosoma cruzi cruzain with detergent. purified cruzain, Z-FR-AMC fluorescence, 0.01% Triton. Potency, µM, for the others: max response, negative = inhibition, actives largely listed as inhibitors. actives 0.43% (n = 200,000). AID 1478;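 also: plate controls were neutral wells for no effect and buffer without enzyme for full effect; nearly all actives have a fitted effect of over 40% in size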
Target sequence (P25779 123-467 limits assumed): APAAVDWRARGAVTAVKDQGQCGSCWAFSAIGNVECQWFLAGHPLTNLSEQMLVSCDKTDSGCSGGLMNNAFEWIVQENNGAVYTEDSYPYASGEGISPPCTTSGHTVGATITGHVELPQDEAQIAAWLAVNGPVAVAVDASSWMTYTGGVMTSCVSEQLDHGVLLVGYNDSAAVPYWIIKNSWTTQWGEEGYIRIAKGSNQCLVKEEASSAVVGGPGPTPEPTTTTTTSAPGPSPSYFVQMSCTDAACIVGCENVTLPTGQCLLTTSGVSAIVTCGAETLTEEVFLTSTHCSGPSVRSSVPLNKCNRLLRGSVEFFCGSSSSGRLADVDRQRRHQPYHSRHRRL
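Purified cruzain (1.5 nM final) was preincubated with compounds for 15 min at room temperature in 100 mM sodium acetate pH 5.5, 5 mM DTT, 0.01% Triton X-100. Reaction started with 2 uM Z-FR-AMC; AMC fluorescence change over 60 s gave activity.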
Cruzain noTriton: inhibitors of Trypanosoma cruzi cruzain without detergent. P25779. purified cruzain, Z-FR-AMC fluorescence, no detergent. Potency, µM, for the others: max response, negative = inhibition, hits mostly inhibitors. actives 2.3% (n = 200,000). AID 1476;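 also: plate controls were enzyme without inhibitor for no effect and buffer without enzyme for full effect; nearly all actives have a fitted effect of over 40% in size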
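Purified cruzain at 1.5 nM, pre-incubated 15 min with compound at room temperature in 100 mM sodium acetate pH 5.5, 5 mM DTT, 0.00005% Triton X-100. Reaction started with 2 uM Z-FR-AMC; AMC fluorescence increase over 60 s gives rate.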
Active calls of the source: *; ? = inconclusive; ! = not confirmed by another sample. Rows were chosen to be rich in hits. Some 2.4% of all compounds tested hit in one or more screens of this group. Calls follow the shape of the dose curve; as a rule, active = well fitted curve in the direction sought with a large enough effect; inconclusive = small, poorly fitted or top-dose-only effect, or another doubt; inactive = no such curve, though single readings can be large; an effect the other way counts as inactive or inconclusive. Potency is read from the fitted curve at half-maximal effect.

SMILES	Cruzain inh Det	Cruzain noTriton
CS(=O)(=O)N1CCN(c2nc(-c3ccc(F)cc3)cs2)CC1	-2.2%	-1.4%
CC(C)(C)C1CCc2c(sc(NC(=O)C3c4ccccc4Oc4ccccc43)c2C(N)=O)C1 (stereo not given)	-8.5%	10µM*
c1ccc(Nc2nc3ccccc3[nH]2)nc1	25.1µM*	10µM*
CCCCN1C(=O)c2ccccc2C1C(=O)NC1CCCC1 (stereo not given)	4.0%	6.3%
CC1=CSC2=NC(=O)/C(=C\c3cccn3-c3ccccc3)C(=N)N12	-9.9%	12.6µM*
Cc1cccc(NC(=S)N(Cc2cccs2)Cc2cc3cc(C)cc(C)c3[nH]c2=O)c1	-2.9%	25.1µM*
CCOc1cc(/C=C2\CCC/C(=C\c3cc(Cl)c(O)c(OCC)c3)C2=O)cc(Cl)c1O	6.4%	12.6µM*
COCC(=O)Nc1ccc(Nc2ccccc2)cc1	4.7%	25.1µM*
CCOC(=O)c1c(Nc2ccccc2)sc(/C=C2\C=Nc3ccccc32)c1O	4.7%	-27.0%
CC(=O)c1c(C(C)=O)c(C)n(-c2nc(-c3ccc(Br)cc3)c(C)s2)c1C	-4.9%	22.6%
O=C(COC(=O)CSc1cccc2cccc(Cl)c12)Nc1ncc(C(F)(F)F)cc1Cl	?	25.1µM*
Cc1cc(C)n(C(C[N+](=O)[O-])c2ccc(Cl)cc2)n1 (stereo not given)	-5.3%	20µM*
O=C(NCc1ccccn1)C(C(=O)c1ccc(F)cc1)n1ccccc1=O (stereo not given)	0.4%	-8.4%
COc1cc(NC(=O)CSc2nnc(C)s2)cc(OC)c1OC	6.2%	-6.8%
Cc1cc(NS(=O)(=O)c2ccc(NC(=O)C(C)Oc3ccc4c(C)cc(=O)oc4c3)cc2)no1 (stereo not given)	-18.8%	2.6%
CCn1c2ccccc2c2cc(/C=N/NC(=O)c3ccc(O)cc3)ccc21	?	25.1µM*
CC(C)C(NC(=O)OCc1ccccc1)C(=O)OCC(=O)N1CCCCC1 (stereo not given)	3.5%	1.3%
CCCOc1ccc(Cc2nn3c(=O)/c(=C/c4ccco4)sc3nc2=O)cc1	-6.1%	10µM*
COc1ccc(-n2ncc3c2ncn2nc(Cc4ccccc4)nc32)cc1	-0.7%	-10.0%
COc1ccc(NC(=O)C(=O)N/N=C/c2cc(C)n(-c3cccc(Cl)c3Cl)c2C)c(OC)c1	-4.2%	12.6µM*
Cc1ccc(NC(=O)/C(C#N)=C\c2ccc(Cl)cc2Cl)cc1C	-3.6%	-12.4%
O=c1[nH]cnc2c1ncn2[C@H]1CC[C@@H](CO)O1	4.6%	-3.5%
CCN(CC)CCCNC(=S)N1CCn2c(nc3ccccc32)C1	12.6µM*	-3.8%
CN1CCN(c2cc(N3CCc4ccccc4C3)c(F)cc2[N+](=O)[O-])CC1	-1.3%	12.0%
COc1cccc(Cn2c(=O)c(-c3cccc(C#N)c3)nc3cnc(OC)nc32)c1	1.3%	-8.2%
SMILES	Cruzain inh Det	Cruzain noTriton
CCCCN(Cc1ccccc1)C(=O)CN(C)S(=O)(=O)c1ccc2c(c1)c(=O)n(C)c(=O)n2C	5.0%	0.6%
CCCCNC(C(=O)Nc1ccc(Cl)c([N+](=O)[O-])c1)c1ccccc1 (stereo not given)	-1.4%	-2.7%
COc1ccc(NC(=O)CN(C)C(C)C(=O)N2CCCCC2)cc1 (stereo not given)	1.2%	6.1%
COc1ccc([C@@H](Nc2ccccn2)c2cc(C(C)(C)C)cc(C(C)(C)C)c2O)cc1	-5.0%	2.5%
Cc1cc(C)c(NC(=O)Cn2nnc(-c3ccccc3)n2)c(C)c1	0.6%	-0.2%
Clc1ccc(-c2nnc(-c3ccco3)nc2N2CCCCC2)cc1	-21.3%	-27.3%
O=C(NC1CCCCC1)c1ccc(N2CCCC2=O)cc1	9.1%	-1.7%
CCCC(C(=O)NCc1ccccc1)N(C(=O)Cn1nnc(-c2cccs2)n1)c1ccc2c(c1)OCCO2 (stereo not given)	0.8%	20µM*
COC(=O)/C(=C\c1c[nH]c2ccccc12)NC(C)=O	-6.7%	-2.6%
Cc1cccc(NC(=O)COC(=O)CNC(=O)C2CCCCC2)c1	7.08µM*	7.94µM*
Cc1cc(Oc2nc3c(C)cccn3c(=O)c2/C=C(\C#N)S(=O)(=O)c2ccc(Cl)cc2)ccc1Cl	-0.6%	12.6µM*
O=C1NC(=O)c2cc(Nc3ccccc3)c(Nc3ccccc3)cc21	-5.7%	20µM*
COc1cc(/C=N/Nc2ccc3ccccc3c2)ccc1OC(=O)c1ccco1	0.3%	25.1µM*
CCc1cc2c(=O)[nH]c(Cc3ccccc3)nc2s1	-2.4%	?
CCOC(=O)CSc1nc2c(c(-c3ccc(C)o3)c1C#N)CCCC2	-10.7%	22.9%
N#Cc1ccsc1NC(=O)CSc1ncn[nH]1	5.1%	-4.9%
CN1CCN(c2ncc3nc(-c4cc(F)cc(F)c4)c(=O)n(C4CC4)c3n2)CC1	-11.9%	?
N#Cc1c(N)n(CCNC(=O)c2ccc(Cl)cc2)c2nc3ccccc3nc12	-4.1%	9.0%
CC1=C(c2ccc(Cl)cc2)S(=O)(=O)NC1=NCc1ccc(C)cc1	-4.1%	6.7%
CCOc1ccc2c(c1)OC(c1ccc(C)cc1)(C(F)(F)F)NC2=O (stereo not given)	-10.8%	-1.0%
CCN(CC)c1ccc(/C=c2/sc3nnc(-c4ccccc4C)n3c2=O)cc1	-6.0%	?
O=C(Nc1ccc(NC(=O)C23CC4CC(CC(C4)C2)C3)cc1)c1cc(F)c(F)cc1Cl	6.3%	25.1µM*
O=C(O)CSc1ccn(Cc2ccccc2)c1	-0.6%	10.2%
CN(C)C(=O)Oc1cccc(NC(=O)N2CCOCC2)c1	-1.0%	-11.1%
Cc1ccc2nc(NC(=O)c3ccc(S(=O)(=O)N4CCCc5ccccc54)cc3)sc2c1	1.4%	6.31µM*!
SMILES	Cruzain inh Det	Cruzain noTriton
CC(=O)c1ccc(N2CCN(c3ncnc4onc(-c5ccc(Cl)cc5)c34)CC2)cc1	-16.4%	3.16µM*
CC(C)C(C(=O)Nc1nccs1)c1ccccc1 (stereo not given)	0.8%	6.6%
Cc1nn(-c2ccccc2)c(Cl)c1/C=C1/C(=N)N2N=C(C(C)C)SC2=NC1=O	-6.4%	?
OCC(O)[C@H]1O[C@@H]2O[C@H](C(Cl)(Cl)Cl)O[C@@H]2[C@H]1O (stereo not given in full)	1.6%	1.8%
COc1ccc(C)cc1S(=O)(=O)N(CC(=O)Nc1cccc([N+](=O)[O-])c1)c1ccc(C)c(C)c1	-5.6%	31.6µM*
Cc1ccc(Cn2ccn(Cc3ccccc3C)c(=O)c2=O)cc1	-1.2%	6.9%
Cc1nn(-c2ccccc2)c(Cl)c1/C=N\NC(=O)c1cncc(Br)c1	-9.7%	1.9%
N#C/C(=C\c1cn(Cc2ccccc2F)c2ccccc12)C(=O)NCc1ccco1	-3.5%	-2.7%
